This is an account of results in PubChem BioAssay (NCI).

Some test systems named below: SK-MEL-2 melanoma; EKVX NSCLC; UO-31 renal; TK-10 renal; ACHN renal; CAKI-1 renal; A498 renal; CCRF-CEM leukemia; MOLT-4 leukemia; RPMI-8226 leukemia; OVCAR-8 ovarian; OVCAR-5 ovarian; OVCAR-4 ovarian; SK-OV-3 ovarian; IGROV1 ovarian; OVCAR-3 ovarian; HS 578T breast; NCI/ADR-RES ovarian; SR leukemia; SN12C renal.
Assay in all cases: NCI-60 one-dose screen, 48 h (100 = growth as untreated, 0 = no growth, -100 = all killed)
Common to all, as to settings: 10 µM unless noted

This is part of a sample that, as a whole, favours compounds with a hit. Of some 83,000 tested, about 20% had one in any assay.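 Activity criterion: percent growth below 10, measured after cells in 96-well plates were exposed to a single compound concentration for 48 hours.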 Values without a mark were called inactive. Active and inactive are the calls of the source.

For the compound `CC(C)n1c(/C=C/[C@@H](O)C[C@@H](O)CC(=O)O)c(-c2ccc(F)cc2)c2ccccc21`, the growth was 15% in the assay on SK-MEL-2 melanoma; 52.7% in the assay with EKVX NSCLC; 44.7% in the assay on UO-31 renal; 88.7% in the assay with TK-10 renal; 10.3% with ACHN renal; -42.9% (active) in the assay on CAKI-1 renal. Besides, the growth was -21.3% (active) in the assay on A498 renal; 59.8% in the assay on CCRF-CEM leukemia; 60.8% with MOLT-4 leukemia; 53.2% with RPMI-8226 leukemia; 40.2% in the assay on OVCAR-8 ovarian; 85.8% in the assay on OVCAR-5 ovarian. For the same compound, the growth in the assay with OVCAR-4 ovarian is 90.4%; in the assay with SK-OV-3 ovarian, 72.6%; in the assay on IGROV1 ovarian it was 34.3%; with OVCAR-3 ovarian, 84.8%; with HS 578T breast, 55.1%; in the assay on NCI/ADR-RES ovarian, 22.1%.

For the compound `N#Cc1c(-c2ccc(Cl)cc2)nc(N/N=C/c2cccc(Br)c2)nc1N1CCOCC1`, the growth in the assay with SK-MEL-2 melanoma is 94.5%; in the assay with EKVX NSCLC, 68.7%; in the assay on UO-31 renal it was 51.2%; with TK-10 renal, 102%; in the assay on ACHN renal, 71.5%; in the assay on CAKI-1 renal, 73%. Also, the growth is -10.8% (active) with A498 renal; 50.3% in the assay with CCRF-CEM leukemia; 36.1% with MOLT-4 leukemia; 56% in the assay on RPMI-8226 leukemia; 101% with OVCAR-8 ovarian; 82% with OVCAR-5 ovarian. Besides, the growth was 95.6% in the assay on OVCAR-4 ovarian; 109% in the assay on SK-OV-3 ovarian; 94.8% with OVCAR-3 ovarian; 82.1% in the assay on HS 578T breast; 90.6% with NCI/ADR-RES ovarian.

For `Clc1ccc2c(NCCCCNc3nc(N4CCCCC4)nc4ccccc34)ccnc2c1`, the growth in the assay with SK-MEL-2 melanoma was -65.9% (active); with EKVX NSCLC it was 38.9%; in the assay on UO-31 renal, -55.6% (active); in the assay with TK-10 renal, -59.5% (active); in the assay with ACHN renal, -43.7% (active); with A498 renal, 41.1%. Further, the growth was -22.9% (active) in the assay with CCRF-CEM leukemia; 1.5% (active) in the assay on MOLT-4 leukemia; -35.7% (active) in the assay on SR leukemia; -45.9% (active) in the assay with RPMI-8226 leukemia; 11.7% in the assay on OVCAR-8 ovarian; 17.1% with OVCAR-5 ovarian. In addition, the growth in the assay on OVCAR-4 ovarian was 29.8%; in the assay on SK-OV-3 ovarian it was 50.8%; in the assay on IGROV1 ovarian it was 20.8%; in the assay on OVCAR-3 ovarian, -27.3% (active); in the assay with HS 578T breast, -19.9% (active); in the assay on NCI/ADR-RES ovarian it was 19.3%.

`CCOC(=O)c1cc(C(=O)c2ccc(O)c(O)c2)n2ccc(-c3ccn4c(C(=O)c5ccc(O)c(O)c5)cc(C(=O)OCC)c4c3)cc12`: the growth with SK-MEL-2 melanoma is 103%; with EKVX NSCLC, 94.9%; in the assay on UO-31 renal, 63.4%; with TK-10 renal, 83.3%; with ACHN renal, 97.4%; in the assay on A498 renal it was 96.6%. In addition, the growth was 84.5% with CCRF-CEM leukemia; 63.3% with MOLT-4 leukemia; 62.3% in the assay on SR leukemia; 74.4% with RPMI-8226 leukemia; 91.4% in the assay on OVCAR-8 ovarian; 121% in the assay on OVCAR-5 ovarian. Further, the growth was 86.5% in the assay with OVCAR-4 ovarian; 100% in the assay on SK-OV-3 ovarian; 87.4% in the assay on IGROV1 ovarian; 101% in the assay with OVCAR-3 ovarian; 85.8% with HS 578T breast; 102% in the assay on NCI/ADR-RES ovarian.

`c1ccc(-c2cc3n4c(-c5ccccc5)nn(-c5ccccc5)c4cnc-3n2)cc1`: the growth with SK-MEL-2 melanoma is 72.6%; with SN12C renal, 62.6%; in the assay on UO-31 renal, 60.7%; with TK-10 renal, 24.5%; in the assay on ACHN renal, 68.2%; in the assay on CAKI-1 renal it was 59.5%. Besides, the growth was 78.1% with A498 renal; 86.4% in the assay on CCRF-CEM leukemia; 88.9% with MOLT-4 leukemia; 113% in the assay on SR leukemia; 84.5% in the assay with RPMI-8226 leukemia; 58.1% with OVCAR-8 ovarian. The growth in the assay on OVCAR-5 ovarian was 92.3%; in the assay on OVCAR-4 ovarian, 43.5%; in the assay with SK-OV-3 ovarian it was 63.8%; with OVCAR-3 ovarian it was 60.3%; in the assay on HS 578T breast it was 31.6%; with NCI/ADR-RES ovarian it was 84.4%.

For the compound `CN(C)CCCNc1c2ccccc2nc2ccccc12`, the growth in the assay on SK-MEL-2 melanoma was 99.9%; in the assay with SN12C renal, 95.8%; in the assay with UO-31 renal, 103%; in the assay on TK-10 renal, 81.6%; with ACHN renal, 100%; in the assay on CAKI-1 renal, 106%. In addition, the growth is 102% in the assay on A498 renal; 86.9% with CCRF-CEM leukemia; 83.3% in the assay with MOLT-4 leukemia; 86.9% in the assay on SR leukemia; 100% in the assay on RPMI-8226 leukemia; 92% in the assay on OVCAR-8 ovarian. The growth in the assay on OVCAR-5 ovarian is 97.9%; in the assay with OVCAR-4 ovarian it was 87.4%; with SK-OV-3 ovarian, 95.8%; with IGROV1 ovarian, 97.5%; with OVCAR-3 ovarian it was 103%; in the assay with HS 578T breast, 75.7%.

Turning to `COc1ccc(C(=O)c2sc3nc(C)cc(C)c3c2N)cc1OC`, the growth in the assay with SN12C renal was 102%; in the assay on UO-31 renal, 87.3%; with TK-10 renal, 88.7%; in the assay on ACHN renal it was 88.2%; in the assay on CAKI-1 renal, 99.5%; in the assay with A498 renal, 87.5%. Further, the growth in the assay on CCRF-CEM leukemia was 98.2%; with MOLT-4 leukemia it was 96.4%; in the assay with SR leukemia, 83.5%; with RPMI-8226 leukemia, 96%; in the assay with OVCAR-8 ovarian it was 65.7%; in the assay with OVCAR-5 ovarian it was 104%. Further, the growth is 85.3% in the assay with OVCAR-4 ovarian; 77.6% in the assay with SK-OV-3 ovarian; 88.8% in the assay on IGROV1 ovarian; 94.8% in the assay with OVCAR-3 ovarian; 91.2% in the assay on HS 578T breast; 90.2% in the assay on NCI/ADR-RES ovarian.

As to `C=CCSSc1ncnc2c1ncn2C1OC(CO)C(O)C1O` (stereo unspecified), the growth in the assay on EKVX NSCLC was 91.9%; in the assay on UO-31 renal, 36.5%; in the assay with TK-10 renal, 26%; in the assay on ACHN renal, 25.3%; in the assay on CAKI-1 renal, -2.6% (active); in the assay on A498 renal, 43.3%. Also, the growth in the assay on MOLT-4 leukemia was 13.2%; in the assay with RPMI-8226 leukemia it was -8.17% (active); in the assay on OVCAR-8 ovarian it was 20.1%; in the assay with OVCAR-5 ovarian, 45.3%; in the assay on OVCAR-4 ovarian, 33.8%; in the assay with SK-OV-3 ovarian it was 7.46% (active). The growth with IGROV1 ovarian was 34.9%; with OVCAR-3 ovarian it was 29.1%; with HS 578T breast it was 47.9%; in the assay with NCI/ADR-RES ovarian it was 28.4%.
